Screens: PubChem, National Center for Advancing Translational Sciences (NCATS)
The entries come from a sample that favours hits as a whole.
AMA1 RON2 block – inhibitors of Plasmodium falciparum AMA1-RON2 interaction. hit rate 0.2% among 360,000. Potency, µM (series often up to 58.2 µM), for inactives: at the highest dose activity change, negative = inhibition, hits mostly inhibitors. AlphaScreen AMA1-biotinylated RON2 peptide binding; active = well fitted inhibition curve with a large enough effect; inconclusive = small, poorly fitted or top-dose-only effect; inactive = no such curve, though single readings can be large or run the other way;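 also: potency is read from the fitted curve at half-maximal effect; 0% = vehicle wells and -100% = peptide control; nearly all actives have a fitted effect of over 45% in size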
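AMA1 (3D7) with his tag at 25 nM final met compounds first, then biotinylated RON2 peptide at 25 nM; detection used donor plus acceptor beads, 10 µg/mL apiece, read by AlphaScreen after 30 min at room temperature.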
MARV entry inh – inhibitors of Marburg virus binding or cell entry. Marburg virus pseudotyped entry inhibition, cell reporter. Potency, µM (series often up to 37.8 µM), for inactives: at the top dose activity change, negative = inhibition, most hits filed as inhibitors. hit rate 1.8% among 300,000. AID 540276; calls by dose curve; tested in HEK293 cells; also: potency is read from the fitted curve at half-maximal effect; % is scaled to controls: 0 for no effect and ±100 for the full control effect
Shiga inhibitor – blocks Shiga toxin action in Vero cells; Vero cells, Shiga toxin protein synthesis inhibition reporter; inhibition, % at 38.7 µM; hit rate 9.2% among 290,000; AID 2315; in the data active = inhibition mostly above about 28%, no sharp cut-off; inactive = mostly below about 43%; also: 0% is about no effect
LASV entry inh – Lassa virus entry inhibition; Lassa virus pseudotype entry inhibition, cell reporter; Potency, µM (titrated, usually from 37.9 µM), for inactives: top-dose activity change, negative = inhibition, hits mostly inhibitors; hit rate 1.2% among 300,000; calls by dose curve; tested in HEK293 cells; also: potency is read from the fitted curve at half-maximal effect; % is scaled to controls: 0 for no effect and ±100 for the full control effect; nearly all actives have a fitted effect of over 50% in size
Cycloheximide cs – affects cycloheximide protein synthesis inhibition readout, counter-screen | hit rate 12% among 300,000 | max response, % | cell reporter, cycloheximide protein synthesis inhibition counterscreen; in the data active = max response mostly above about 13%, no sharp cut-off; inactive = mostly below about 14%; also: read at 38.3 µM for the half of the compounds with a filed dose; 0% is about no effect
Numbers without * were called inactive; ? = inconclusive; . = no result given; [ ] = remark or other dose.

SMILES	AMA1 RON2 block	MARV entry inh	Shiga inhibitor	LASV entry inh	Cycloheximide cs
Clc1cccc(Nc2ncnc3c2cnn3-c2ccccc2)c1	-11.1%	.	44.5*	.	40.1*
CC(NC(=O)[C@H](NC(=O)[C@@H]1Cc2ccccc2CN1)c1ccccc1)c1ccccc1 (stereo partly specified)	32.6%	.	13.9	.	7.2
O=C(NC1CCC1)C1CCC(=O)N(Cc2cccc(F)c2)C1 (stereo unspecified)	8.2%	.	-5.6	.	17.8
Cc1ccc(-c2nc(CS(=O)CC(=O)NCCCc3ccccc3)c(C)o2)cc1 (stereo unspecified)	-0.5%	-28.1%[46.1 µM]	2.4	1.1%[46.1 µM]	22.0*
Cc1ccc(F)c(S(=O)(=O)NC(=O)C2(C)CCN2C(=O)c2ccc(C(F)(F)F)nc2C)c1 (stereo unspecified)	-4.2%	.	.	.	.
O=C(COc1ccccc1)NNc1nc2ccccc2s1	92.7%	.	63.4*	.	33.8*
O=C1N=C(N2CCCCC2)SC1=C1CCCCC1	1.0%	21.4%	113.9*	?	32.9*
O=C(O)/C=C/c1coc2ccccc2c1=O	1.1%	0.9%	12.4	7.8%	33.4*
COc1ccc(C2NC(=O)NC(C)=C2C(=O)OC2CCC(C)CC2)cc1 (stereo unspecified)	-9.8%	.	-7.2	.	-0.8
O=C(Nc1ccccc1)Nc1ccc(F)c([N+](=O)[O-])c1	-21.2%	?	46.2*	-11.2%	45.3*
C/C(CCN1CCCCc2nc(C)c(C)cc21)=N\OC[C@@H](O)[C@@H]1O[C@@H]2OC(C)(C)O[C@@H]2[C@H]1O	.	18.5%[14.2 µM]	.	.	.
CSc1ccccc1C(=O)C1CCCN(C(=O)c2cc(C(C)C)no2)C1 (stereo unspecified)	-14.0%	-8.2%[46.1 µM]	26.9	-22.8%[46.1 µM]	-1.1
Cc1ccc(C)c(OCC(=O)Nc2ccc3c(c2)OCO3)c1	2.5%	?	42.3*	16.5%	47.8*
O=C(Nc1nc2ccccc2[nH]1)C1CC1	-2.6%	-18.1%	44.6	22.5%	22.6*
O=C(CNC(=O)c1ccco1)N=Nc1c(O)n(CCc2ccccc2)c2ccccc12	?	.	21.1	.	-1.4
CCOC(=O)C1=C(N)OC2=C(C(=O)CCC2)C1c1sccc1C (stereo unspecified)	1.1%	17.7%	16.6	7.4%	1.2
Cc1ccc(NC2=C(CC(=O)O)C(c3ccccc3)N(c3ccc(C)cc3)C2=O)cc1 (stereo unspecified)	-1.9%	-17.2%	7.9	?	8.7
Cc1ccc(NC(=O)CSc2nc3ccc(NC(=O)c4cccs4)cc3s2)cc1	.	?	.	-11.5%[46.1 µM]	.
CC1=C(C(=O)N2CCCCCC2)CC(CC(=O)NCCc2ccccn2)C(=O)N1CCCN1CCCC1=O (stereo unspecified)	2.7%	.	.	.	.
Cn1cnc(S(=O)(=O)N2CCCC(C(=O)Nc3ccc(OC(F)(F)F)cc3)C2)c1 (stereo unspecified)	.	.	.	0.5%[46.1 µM]	.
Cc1cc2ccccn2c1C(=O)c1ccc(Cl)cc1	26.5%	10.3%	41.2	-4.3%	21.3
Cc1ccc(-c2nnc(N(C)C(=O)c3cccnc3)s2)cn1	-3.4%	9.6%[46.1 µM]	15.9	17.1%	10.5
Cc1ccc(-c2nnc(SCC(=O)NC3CC3)o2)cc1	6.8%	?	60.8*	16.9%[46.1 µM]	23.8*
CC(/C=N/NC(=O)c1cccc(F)c1)=C\c1ccccc1	-11.5%	.	103.5*	.	51.0*
Cc1cc(C)cc(NC(=S)/N=C(\N)Nc2nc(C)c3ccccc3n2)c1	8.1%	?	-7.4	6.0%	-5.1
SMILES	AMA1 RON2 block	MARV entry inh	Shiga inhibitor	LASV entry inh	Cycloheximide cs
O=C1CCC2=C(CC(O)=C(O)C2)O1	.	4.9%	.	.	.
CC(C)[C@@H](C(=O)N[C@@H](Cc1ccccc1)C(=O)O)N1C(=O)N2CCc3c([nH]c4ccccc34)[C@@]2(C)C1=O	-2.2%	.	6.2	.	-1.1
COc1ccccc1CN1CC(C(=O)NCc2c(F)ccc(C)c2F)CCC1=O (stereo unspecified)	7.0%	.	81.8*	.	47.3*
CCCC(c1nnnn1CS(=O)(=O)c1ccc(C)cc1)N1CCN(c2ccccc2)CC1 (stereo unspecified)	-4.1%	?	-9.1	11.2µM*	-2.4
COc1cccc2cc(-c3ccnc(N)n3)oc12	-2.7%	0.3%	106.7*	-18.6%	32.7*
COc1ccc(C)cc1NC(=O)c1cc2ccccc2cc1OCC(=O)NCc1ccco1	-8.8%	-8.4%	7.5	1.5%	29.7*
COc1ccc(-c2ncc3ccccn23)cc1	-1.3%	16.7%[46.1 µM]	145.2*	22.1%	41.4*
COc1ccc(C)cc1NC(=O)c1cc2ccccc2o1	13.9%	14.6%	41.8	2.5%	40.1
Cc1cccn2cc(CCNS(=O)(=O)c3cccs3)nc12	-13.7%	?	53.2	?	20.7*
CCn1c(C)cc(O)c(C(=O)Nc2cccc(Cl)c2)c1=O	13.8%	.	6.2	.	-7.0
CCOC(=O)c1nc(C)sc1-c1ccnn1S(=O)(=O)c1ccc(Cl)cc1Cl	-13.5%	-21.4%	35.6	-3.0%	28.9*
Clc1cccc(-c2cc3nc4c(c(N5CCNCC5)n3n2)CCCC4)c1	.	.	43.0	.	31.4*
COc1ccc(-c2cc3nc(-c4ccc(C)cc4)cc(C(F)(F)F)n3n2)cc1	.	3.8%[46.1 µM]	.	9.5%[46.1 µM]	.
O=C(Nc1cccc2ncccc12)c1ccccc1[N+](=O)[O-]	5.2%	6.8%[46.1 µM]	-11.1	-6.7%[46.1 µM]	0.4
C[C@@H]1O[C@@H](O[C@H]2CC[C@@H](O[C@H]3[C@H](O)C[C@H](c4ccc5c(c4O)C(=O)C4=C(C5=O)[C@@]5(O)C(=O)C[C@](C)(O[C@H]6CC[C@H](O[C@H]7C=CC(=O)[C@H](C)O7)[C@H](C)O6)C[C@@]5(O)C=C4)O[C@@H]3C)O[C@H]2C)C=CC1=O	.	.	-20.7	.	-18.1
CCOC(=O)C1(Cc2ccc(OC)cc2)CCN(C(=O)c2cncs2)CC1	-2.7%	7.4%[46.1 µM]	30.7	15.6%	15.7*
O=C(/C=C/c1ccc(Cl)cc1Cl)c1ccc[nH]1	14.6%	.	74.6*	.	33.7*
CC(C)OC(=O)n1c(=S)oc2ccccc21	4.0%	?	67.9*	-20.9%	44.1*
c1ccc(-c2cc3nccc(-c4ccccn4)n3n2)cc1	33.8%	?	94.0*	?	44.6*
CCOc1ccc(S(=O)(=O)Nc2cccc(-c3ccc(N4CCCCCC4)nn3)c2)cc1	-11.6%	.	41.4*	.	24.8*
CCC(C)(C)NC(=O)C(c1ccc(F)cc1)N(Cc1ccc(OC)cc1)C(=O)c1cnccn1 (stereo unspecified)	-19.8%	0.8%[46.1 µM]	60.4*	-3.3%	31.3*
CCC/C=C/c1ccc(CN2C(C)C(=O)N(Cc3cn(CCC4OCCO4)nn3)CCS2(=O)=O)cc1 (stereo unspecified)	-2.9%	.	.	.	.
O=C(Nc1ccc2c(c1)Cc1ccccc1-2)c1ccccc1F	4.7%	?	.	-22.9%	.
CN(C)S(=O)(=O)c1cc(NC(=O)CNCc2ccccc2)ccc1Cl	-2.2%	?	66.9*	-25.4%[46.1 µM]	41.1*
COCC(=O)Nc1c(C(=O)Nc2cccc(OC)c2)oc2ccccc12	5.8%	?	58.1*	-69.3%	47.9*
